High-throughput results from PubChem BioAssay.
In the library only some 6.8% were active in any assay of this set; here they are far more common.
C diff HTS: C. difficile growth inhibition; Clostridium difficile clinical isolate growth, OD600, 24 h; active compounds read low; growth activity, negative = inhibition, % at 16 µg/mL (by protocol); actives 0.25% (n = 86,000); AID 1259249;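 active means mean growth activity at or below -80% and every replicate also at or below -80%; inconclusive means mean at or below -80% but some replicate above -80%; inactive means mean growth activity above -80%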;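 further: 0% = DMSO wells and -100% = levofloxacin 16 µg/mL wells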
T cruzi growth-1: T. cruzi proliferation inhibition; T. cruzi beta-gal in NIH3T3, GalScreen luminescence, 90 h; inhibition, % at 8.34 µM; actives 5.9% (n = 77,000); AID 624255;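 active means mean inhibition above about 93%, with at least 55% of replicates each passing it, limit read from the data, passing the limit was not always enough; inconclusive means only one of those two conditions holds; inactive means neither condition holds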
Pf Dd2 inh: P. falciparum Dd2 growth inhibition; actives 2.3% (n = 94,000); SYBR Green, 72 h; active compounds read low; AID 1159554; activity change, % at 10 µM; in the data active means activity change below about -80%; inconclusive means no clear call, values can overlap the other calls
T cruzi growth-2: inhibitors of T. cruzi proliferation | shares compounds with T cruzi growth-1 | T. cruzi beta-gal in NIH3T3, GalScreen luminescence, 90 h | inhibition, % at 8.35 µM | actives 72% (n = 5,600) | AID 651739;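 active means mean replicate inhibition above about 95% and at least 55% of replicates individually reaching it, limit read from the data; inconclusive means only one of the two criteria is met; inactive means neither criterion is met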
T cruzi growth-3: Trypanosoma cruzi proliferation inhibition; inhibition, % at 2.09 µM; shares compounds with T cruzi growth-1; AID 651740; T. cruzi beta-gal in NIH3T3, GalScreen luminescence, 90 h; actives 21% (n = 5,600);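 active means mean inhibition above about 95%, with at least 55% of replicates also reaching it, limit read from the data; inconclusive means meets just one of the two conditions; inactive means meets neither condition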;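 further: plate controls were neutral control median for no effect and positive control median for full effect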
3T3 cytotox: NIH/3T3 (mouse) viability loss; shares compounds with T cruzi growth-1; NIH/3T3 viability, CellTiter-Glo ATP luminescence, 90 h; cytotoxicity (signal decrease), % at 8.35 µM; actives 14% (n = 5,600);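 active means mean signal decrease across replicates above about 35% based on untreated-well scatter, with enough replicates individually passing, limit read from the data; inconclusive means no rule stated though some were filed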;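 further: 0% = median of neutral control wells and 100% = median of positive control wells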
3T3 cytotox 2: cytotoxicity in mouse NIH/3T3 fibroblasts. actives 56% (n = 5,600). NIH/3T3 viability, CellTiter-Glo ATP luminescence, 90 h. shares compounds with T cruzi growth-1. inhibition, % at 24.9 µM. AID 651744;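 active means mean loss of cell viability signal at or above a set limit, and enough replicates individually reaching it; inconclusive means meets only the mean limit or only the replicate share; inactive means meets neither condition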;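 further: 0% = median of neutral control wells and 100% = median of positive control wells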
Numbers without * were called inactive.

CN(C)CC#Cc1ccc([C@H]2[C@H](CO)N3CCCCN(C(=O)Nc4cc(F)ccc4F)C[C@@H]23)cc1 was read as C diff HTS 10, T cruzi growth-1 105*, Pf Dd2 inh -55, T cruzi growth-2 99*, T cruzi growth-3 43, 3T3 cytotox 24 and 3T3 cytotox 2 58*.
Screening C[C@@H]1CN([C@@H](C)CO)C(=O)c2cc(C#Cc3ccncc3)cnc2O[C@@H]1CN(C)S(=O)(=O)c1ccccc1F returned C diff HTS 13, T cruzi growth-1 -130 and Pf Dd2 inh -38.
For CCCC#Cc1cnc2c(c1)C(=O)N([C@H](C)CO)C[C@@H](C)[C@@H](CN(C)C(=O)NC1CCCC1)O2 the results were C diff HTS 2, T cruzi growth-1 23 and Pf Dd2 inh -50.
CO[C@H]1CN(C)C(=O)c2ccc(NC(=O)c3nc4ccccc4s3)cc2OC[C@@H](C)NC[C@H]1C was read as T cruzi growth-1 -3 and Pf Dd2 inh -26.
`C[C@@H]1CCCCO[C@@H](CN(C)S(=O)(=O)c2ccccc2)[C@@H](C)CN([C@H](C)CO)C(=O)c2cc(NS(=O)(=O)c3ccc(Cl)cc3)ccc2O1` gave C diff HTS -5, T cruzi growth-1 63 and Pf Dd2 inh -34.
`COc1ccc(S(=O)(=O)N(C)C[C@@H]2OCCCC[C@@H](C)Oc3ccc(NC(=O)Cc4ccccc4)cc3C(=O)N([C@@H](C)CO)C[C@H]2C)cc1` gave C diff HTS 7, T cruzi growth-1 90 and Pf Dd2 inh -61.
For O=C(C1CCCC1)N1CCCCN2[C@H](CO)[C@@H](c3ccc(-c4ccncc4)cc3)[C@H]2C1 the results were C diff HTS -7, T cruzi growth-1 inconclusive, Pf Dd2 inh 45, T cruzi growth-2 55, T cruzi growth-3 36, 3T3 cytotox 11 and 3T3 cytotox 2 19.
Screening C[C@@H]1CCCCO[C@@H](CN(C)Cc2ccccc2)[C@@H](C)CN([C@H](C)CO)C(=O)c2cc(N(C)C)ccc2O1 returned C diff HTS 2, T cruzi growth-1 61 and Pf Dd2 inh 13.
Screening CCOC(=O)C1=CC[C@@H](c2ccccc2)[C@@H]1C(=O)c1ccc(OC)cc1 returned C diff HTS -7.
CCCNC(=O)N1CC2(C1)CN(C(=O)CC)[C@@H](CO)c1[nH]c3cc(OC)ccc3c12 was read as C diff HTS 0 and Pf Dd2 inh 54.
Screening COc1ccc(CNC(=O)C[C@@H]2C[C@@H]3c4cc(NC(=O)CN(C)C)ccc4O[C@@H]3[C@H](CO)O2)cc1 returned C diff HTS -1, T cruzi growth-1 -50 and Pf Dd2 inh 14.
C[C@H](CO)N1C[C@H](C)[C@H](CN(C)Cc2ccccc2)Oc2cc(-c3ccccc3)ccc2S1(=O)=O was read as C diff HTS 12, T cruzi growth-1 113*, Pf Dd2 inh -34, T cruzi growth-2 105*, T cruzi growth-3 81, 3T3 cytotox 6 and 3T3 cytotox 2 106*.
Screening C/C=C/c1cnc2c(c1)C(=O)N([C@@H](C)CO)C[C@@H](C)[C@@H](CN(C)Cc1ccccc1F)O2 returned C diff HTS 1 and Pf Dd2 inh 7.
Screening C[C@@H]1CCCCO[C@@H](CN(C)Cc2ccc(Cl)c(Cl)c2)[C@@H](C)CN([C@H](C)CO)C(=O)c2cc(NS(=O)(=O)c3cccs3)ccc2O1 returned C diff HTS 4, T cruzi growth-1 115*, Pf Dd2 inh 4, T cruzi growth-2 97*, T cruzi growth-3 84, 3T3 cytotox -4 and 3T3 cytotox 2 50*.
C[C@@H]1CCCCO[C@H](CN(C)S(=O)(=O)c2cccs2)[C@H](C)CN([C@@H](C)CO)C(=O)c2cc(NC(=O)Nc3ccccc3)ccc2O1 was read as C diff HTS -6, T cruzi growth-1 99*, T cruzi growth-2 101*, T cruzi growth-3 29, 3T3 cytotox 1 and 3T3 cytotox 2 30*.
